# Assay results reported in PubChem BioAssay (Tox21).
# Unmarked numbers belong to inactive results. Inconclusive results are not listed. Where a call stands in place of a potency, no number is given. Activity calls are given as the source filed them. Unless noted, the call rests on the fitted dose curve.
# What was measured:
# [1] = Nuclear factor erythroid 2-related factor 2/antioxidant responsive element (Nrf2/ARE) small molecule agonists: qHTS cell viability counter screen in human keratinocytes (AID 1919968; active means well fitted curve in the direction sought with a large enough effect in the repeat runs; an effect the other way counts as inactive or inconclusive; further: nearly all actives have a fitted effect of over 55% in size; further: potency means the concentration at half of the fitted maximal effect)
# Procedure, shortened: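 Seed 1,500 KeratinoSens cells per well, then incubate 5 h at 37 C/5% CO2. Add compounds in DMSO and incubate 23 h. Add CellTiter-Fluor, wait 1 h and read fluorescence.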
# [2] = Nuclear factor erythroid 2-related factor 2/antioxidant responsive element (Nrf2/ARE) small molecule agonists: luciferase reporter gene qHTS assay in human keratinocytes (AID 1919969); further: nearly all actives have a fitted effect of over 35% in size; further: potency means the concentration at half of the fitted maximal effect
# [3] = target: Gonadotropin-releasing hormone receptor (Homo sapiens) (UniProt P30968); assay: Human gonadotropin-releasing hormone receptor (GnRHR) small molecule agonists, calcium flux assay in GnRHR-HEK293 cells (AID 1920063); further: nearly all actives have a fitted effect of over 35% in size
# Sequence of Gonadotropin-releasing hormone receptor (Homo sapiens) (P30968 whole entry, looked up): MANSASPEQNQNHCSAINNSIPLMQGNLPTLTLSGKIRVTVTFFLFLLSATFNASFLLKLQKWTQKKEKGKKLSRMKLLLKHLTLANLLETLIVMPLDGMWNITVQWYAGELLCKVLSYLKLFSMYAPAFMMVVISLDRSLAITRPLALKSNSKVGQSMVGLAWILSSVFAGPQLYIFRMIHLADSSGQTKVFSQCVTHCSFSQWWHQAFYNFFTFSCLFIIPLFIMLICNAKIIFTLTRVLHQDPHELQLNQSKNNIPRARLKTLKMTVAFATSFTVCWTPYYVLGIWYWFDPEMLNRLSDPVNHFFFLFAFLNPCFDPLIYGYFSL
# Procedure, shortened: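 Cells: HEK293 stably expressing human GnRHR. Steps: overnight (18 h) culture, 1 h calcium dye loading at 37 C, compound addition, kinetic fluorescence read at 480/540 nm. Each compound tested at 15 concentrations in triplicate.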
# [4] = target: KiSS-1 receptor (Homo sapiens) (UniProt Q969F8); assay: Human kisspeptin (KISS1R) small molecule agonists, calcium flux assay in KISS1R-HEK293 cells (AID 1920064; active means well fitted curve in the direction sought with a large enough effect in the repeat runs; an effect the other way counts as inactive or inconclusive)
# Sequence of KiSS-1 receptor (Homo sapiens) (Q969F8 whole entry, looked up): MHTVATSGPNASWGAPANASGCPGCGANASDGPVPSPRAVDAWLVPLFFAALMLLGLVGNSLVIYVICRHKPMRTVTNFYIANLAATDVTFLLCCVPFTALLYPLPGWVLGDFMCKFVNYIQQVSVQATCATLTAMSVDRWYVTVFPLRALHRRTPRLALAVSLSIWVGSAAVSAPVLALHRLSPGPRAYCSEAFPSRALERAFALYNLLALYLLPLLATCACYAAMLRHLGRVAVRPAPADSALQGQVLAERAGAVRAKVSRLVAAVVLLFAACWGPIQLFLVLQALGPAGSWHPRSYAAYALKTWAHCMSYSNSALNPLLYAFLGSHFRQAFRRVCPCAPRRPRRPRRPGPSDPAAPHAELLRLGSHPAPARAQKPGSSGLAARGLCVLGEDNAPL
# Procedure, shortened: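 Cells plated and incubated 18 h; dye added, 1 h at 37 C; compounds in DMSO pinned in; signal read at 480/540 nm every second for 3 min. Each compound tested at 15 concentrations in triplicate.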
# [5] = p53 small molecule agonists, cell-based qHTS assay with human liver microsomes (AID 1963577)
# Procedure, shortened: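 Cells carrying a p53-responsive bla reporter were rested 5 h (37 C, 5% CO2) before compound transfer. Human liver microsomes plus NADPH, 0.5 mg/mL final apiece, supplied metabolism during the 16 h 37 C exposure.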
# [6] = p53 small molecule agonists, cell-based qHTS assay with rat liver microsomes (AID 1963578)
# Procedure, shortened: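 Fluorescence from a beta-lactamase reporter under a p53 response element was measured after cells had been incubated 16 h at 37 C with test compound and rat liver microsomes plus NADPH (0.5 mg/mL final each).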
# [7] = p53 small molecule agonists, cell-based qHTS assay with rat liver microsomes: qHTS cell viability counter screen (AID 1963580); further: nearly all actives have a fitted effect of over 45% in size
# Procedure, shortened: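 HCT-116 p53RE-bla, 4,000 cells/well, 5 h pre-incubation; cpd + rat liver microsomes 0.5 mg/mL + NADPH 0.5 mg/mL (final); 16 h, 37 C; CellTiter-Glo, 30 min RT; luminescence.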
# [8] = target: 5-hydroxytryptamine receptor 2A (Homo sapiens) (UniProt P28223); assay: 5-hydroxytryptamine receptor 2A (HTR2A) small molecule antagonists, cell-based qHTS assay (AID 1963586); further: nearly all actives have a fitted effect of over 45% in size; further: potency means the concentration at half of the fitted maximal effect
# Sequence of 5-hydroxytryptamine receptor 2A (Homo sapiens) (P28223 whole entry, looked up): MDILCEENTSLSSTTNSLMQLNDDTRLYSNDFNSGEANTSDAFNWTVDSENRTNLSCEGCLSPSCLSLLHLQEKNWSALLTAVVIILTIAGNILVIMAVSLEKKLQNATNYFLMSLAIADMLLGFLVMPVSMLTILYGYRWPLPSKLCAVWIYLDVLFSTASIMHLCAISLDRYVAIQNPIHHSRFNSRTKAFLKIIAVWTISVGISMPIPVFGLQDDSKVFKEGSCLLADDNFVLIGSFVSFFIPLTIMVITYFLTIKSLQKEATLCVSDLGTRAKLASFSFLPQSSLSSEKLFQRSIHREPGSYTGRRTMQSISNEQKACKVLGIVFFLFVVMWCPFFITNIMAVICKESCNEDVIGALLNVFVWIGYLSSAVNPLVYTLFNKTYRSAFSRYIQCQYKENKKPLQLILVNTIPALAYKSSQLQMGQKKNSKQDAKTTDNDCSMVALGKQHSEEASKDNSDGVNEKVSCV
# Procedure, shortened: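 Antagonist-mode intracellular calcium assay: DOI (4 nM) added after 5 min compound pre-incubation at room temperature to dye-loaded HTR2A-CHO cells. Fluorescence followed for 3 min, sampled every second.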
# [9] = target: 5-hydroxytryptamine receptor 2A (Homo sapiens) (UniProt P28223); assay: 5-hydroxytryptamine receptor 2A (HTR2A) small molecule agonists, cell-based qHTS assay (AID 1963587); further: nearly all actives have a fitted effect of over 30% in size; further: potency means the concentration at half of the fitted maximal effect
# Procedure, shortened: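 Kinetic calcium-flux fluorescence (2 min, 1 sec intervals) after compound addition in agonist mode. HTR2A-CHO cells were cultured 18 h, then dye-loaded 1 h at 37 C.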
# [10] = target: Muscarinic acetylcholine receptor M1 (Homo sapiens) (UniProt P11229); assay: Cholinergic receptor muscarinic 1 (CHRM1) small molecule antagonists, cell-based qHTS assay (AID 1963588); further: nearly all actives have a fitted effect of over 40% in size
# Sequence of Muscarinic acetylcholine receptor M1 (Homo sapiens) (P11229 whole entry, looked up): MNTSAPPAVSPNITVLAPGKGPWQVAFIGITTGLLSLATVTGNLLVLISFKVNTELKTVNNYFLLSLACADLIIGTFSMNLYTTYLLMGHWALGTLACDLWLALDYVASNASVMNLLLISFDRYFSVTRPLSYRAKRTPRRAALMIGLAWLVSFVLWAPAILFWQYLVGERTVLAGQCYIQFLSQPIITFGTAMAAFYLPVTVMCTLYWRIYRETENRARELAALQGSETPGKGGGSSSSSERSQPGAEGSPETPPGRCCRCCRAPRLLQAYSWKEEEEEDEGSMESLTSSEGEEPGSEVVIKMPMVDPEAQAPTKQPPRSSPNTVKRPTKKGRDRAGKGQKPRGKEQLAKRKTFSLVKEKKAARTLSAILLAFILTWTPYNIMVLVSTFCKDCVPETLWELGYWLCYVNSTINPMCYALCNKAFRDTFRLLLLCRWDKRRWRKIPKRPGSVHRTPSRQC
# Procedure, shortened: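 CHRM1-CHO calcium-flux assay, antagonist mode. Cells were seeded 18 h, dye-loaded 1 h at 37 C and given compound for 5 min at RT, then acetylcholine was added at 50nM. FDSS fluorescence was read 3 min; 15 concentrations, three runs.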
# [11] = target: Muscarinic acetylcholine receptor M1 (Homo sapiens) (UniProt P11229); assay: Cholinergic receptor muscarinic 1 (CHRM1) small molecule agonists, cell-based qHTS assay (AID 1963589); further: nearly all actives have a fitted effect of over 35% in size
# Procedure, shortened: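 Agonist-mode qHTS in CHO cells stably carrying human muscarinic M1. Intracellular calcium is tracked by fluorescence every second after compound transfer; each compound runs at 15 concentrations in three independent runs.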
# [12] = target: Beta-2 adrenergic receptor (Homo sapiens) (UniProt P07550); assay: Adrenergic beta2 receptor (ADRB2) small molecule antagonists, cell-based qHTS assay (AID 1963592); further: series mostly up to about 92 µM; nearly all actives have a fitted effect of over 50% in size
# Sequence of Beta-2 adrenergic receptor (Homo sapiens) (P07550 whole entry, looked up): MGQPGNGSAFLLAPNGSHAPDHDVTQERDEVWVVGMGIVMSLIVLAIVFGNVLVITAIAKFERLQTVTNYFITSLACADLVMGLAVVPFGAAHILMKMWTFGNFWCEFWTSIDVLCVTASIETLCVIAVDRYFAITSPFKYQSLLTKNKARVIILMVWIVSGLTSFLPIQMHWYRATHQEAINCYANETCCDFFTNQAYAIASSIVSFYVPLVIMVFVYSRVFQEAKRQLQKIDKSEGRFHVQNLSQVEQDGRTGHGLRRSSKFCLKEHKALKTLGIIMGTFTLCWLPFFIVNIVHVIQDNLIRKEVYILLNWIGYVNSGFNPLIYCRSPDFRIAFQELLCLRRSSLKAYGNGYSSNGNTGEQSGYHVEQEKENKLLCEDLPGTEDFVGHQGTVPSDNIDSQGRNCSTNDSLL
# Procedure, shortened: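 Cells (CHO, stable ADRB2 overexpression) incubated 18-20hr at 37C; compounds added from DMSO; agonist mix (1nM isoproterenol, 100uM IBMX, 25uM Ro-20-1724) added; 0.5hr RT; d2-cAMP and anti-cAMP-cryptate added; 1hr RT; 665/615 nm read.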
# [13] = target: D(2) dopamine receptor (Homo sapiens) (UniProt P14416); assay: Dopamine D2 receptor (DRD2) small molecule agonists, cell-based qHTS assay (AID 1963594); further: nearly all actives have a fitted effect of over 35% in size
# Sequence of D(2) dopamine receptor (Homo sapiens) (P14416 whole entry, looked up): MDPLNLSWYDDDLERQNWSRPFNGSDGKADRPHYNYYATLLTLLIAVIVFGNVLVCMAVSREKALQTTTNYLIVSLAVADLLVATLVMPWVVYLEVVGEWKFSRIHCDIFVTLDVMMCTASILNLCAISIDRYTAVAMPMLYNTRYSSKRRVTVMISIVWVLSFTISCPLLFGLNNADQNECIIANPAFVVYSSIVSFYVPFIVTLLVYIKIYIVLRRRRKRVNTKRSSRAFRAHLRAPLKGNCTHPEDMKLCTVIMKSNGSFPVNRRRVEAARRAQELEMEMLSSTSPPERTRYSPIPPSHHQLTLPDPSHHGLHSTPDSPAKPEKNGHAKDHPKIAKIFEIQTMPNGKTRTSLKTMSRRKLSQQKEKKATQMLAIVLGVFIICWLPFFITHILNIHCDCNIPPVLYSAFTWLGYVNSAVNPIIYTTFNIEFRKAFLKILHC
# Procedure, shortened: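 cAMP accumulation in DRD2-HEK293 cells measured by HTRF after 1 h detection; compounds added 10 min before NKH477 (200nM […]) forskolin-analogue stimulation, 30 min at room temperature, with Ro20-1724 present at 0.1 mM final.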
# [14] = target: D(2) dopamine receptor (Homo sapiens) (UniProt P14416); assay: Dopamine D2 receptor (DRD2) small molecule antagonists, cell-based qHTS assay (AID 1963595; active means well fitted inhibition curve with a large enough effect in the signal ratio in the repeat runs, with a control signal flat; the % refers to the signal ratio; further: potency means the concentration at half of the fitted maximal effect)
# Procedure, shortened: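 HTRF cAMP read-out at 665 and 620 nm emission (340 nm excitation). Antagonist mode: compounds were tested against 12 nM quinpirole in DRD2-HEK293 cells, with 200 nM NKH477 raising cAMP and 0.1 mM Ro20-1724 blocking its breakdown.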
# [15] = p53 small molecule agonists, cell-based qHTS assay: qHTS cell viability counter screen (AID 1963581); further: nearly all actives have a fitted effect of over 45% in size; further: potency means the concentration at half of the fitted maximal effect
# Procedure, shortened: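 Cells: HCT-116 with p53 response element-driven beta-lactamase. Treatment: 16 h, 37 C, compounds in DMSO. Read: CellTiter-Glo luminescence after 30 min RT.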
# [16] = p53 small molecule agonists, cell-based qHTS assay (AID 1963582; active means well fitted activation curve with a large enough effect in the signal ratio in the repeat runs, not every such curve was filed as active; the % refers to the signal ratio)
# Procedure, shortened: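 Quantitative HTS in p53RE-bla cells: after a 5 h settling period, compounds delivered in DMSO were left on cells for 16 h at 37 C, and reporter induction was measured as fluorescence following 2 h substrate loading.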
# [17] = cAMP Responsive Elements (CRE) small molecule agonists, cell-based qHTS assay (AID 1963590)
# Procedure, shortened: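 Agonist mode qHTS in CRE-bla HEK 293T cells: compounds dosed from DMSO for 3 h at 37 C/5% CO2, followed by LiveBLAzer B/G FRET substrate for 2 h at room temperature.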
# [18] = cAMP Responsive Elements (CRE) small molecule antagonists, cell-based qHTS assay (AID 1963591; active means well fitted inhibition curve with a large enough effect in the signal ratio in the repeat runs, not every such curve was filed as active; the % refers to the signal ratio)
# Procedure, shortened: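 Antagonist mode: test compounds are co-incubated with the adenylyl cyclase activator NKH477 (0.25 uM final) on CRE-bla HEK293T cells for 3 h at 37 °C, followed by LiveBLAzer substrate loading.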
# [19] = p53 small molecule agonists, cell-based qHTS assay with human liver microsomes: qHTS cell viability counter screen (AID 1963579); further: nearly all actives have a fitted effect of over 45% in size; further: potency means the concentration at half of the fitted maximal effect
# Procedure, shortened: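 Seed p53RE-bla cells at 4,000 per well; incubate 5 h at 37 C; add compound, human liver microsomes and NADPH; incubate 16 h at 37 C; add CellTiter-Glo; after 30 min at room temperature, read luminescence.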
# [20] = target: Beta-2 adrenergic receptor (Homo sapiens) (UniProt P07550); assay: Adrenergic beta2 receptor (ADRB2) small molecule agonists, cell-based qHTS assay (AID 1963593);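 further: CHO cells stably overexpressing human ADRB2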
# Procedure, shortened: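 CHO cells stably over-expressing ADRB2 were plated overnight at 37C, then dosed with compounds plus a stimulation mix containing 100uM IBMX and 25uM Ro-20-1724 for 0.5hr at room temperature. cAMP was measured by HTRF competition, 1hr.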
Compound,Potency [1],Potency [2],Potency [3],outcome [4],Potency [5],Potency [6],Potency [7],Potency [8],Potency [9],Potency [10],Potency [11],Potency [12],Potency [13],Potency [14],Potency [15],Potency [16],Potency [17],Potency [18],Potency [19],Potency [20]
C=CC(=O)OCCOCC(CC)(COCCOC(=O)C=C)COCCOC(=O)C=C,31.9 µM (active),12.7 µM (active),inactive,inactive,inactive,inactive,inactive,inactive,inactive,inactive,inactive,inactive,inactive,inactive,–,–,–,–,–,–
COc1cc2nc(N3CCN(C(=O)C4CCCO4)CC3)nc(N)c2cc1OC (configuration not stated),inactive,inactive,inactive,inactive,inactive,inactive,inactive,–,–,–,–,–,inactive,inactive,inactive,inactive,inactive,inactive,–,–
Nc1c(CC(=O)O)cccc1C(=O)c1ccc(Br)cc1,inactive,inactive,inactive,inactive,inactive,inactive,inactive,–,–,–,–,inactive,inactive,inactive,–,–,–,–,inactive,–
CCCC(c1cc(C(C)(C)C)c(O)cc1C)c1cc(C(C)(C)C)c(O)cc1C,6.94 µM (active),inactive,inactive,inactive,inactive,inactive,–,–,9.89 µM (active),inactive,inactive,inactive,inactive,24.6 µM (active),5.83 µM (active),–,–,–,9.24 µM (active),–
O=C1NCN(c2ccccc2)C12CCN(CCCC(c1ccc(F)cc1)c1ccc(F)cc1)CC2,29.8 µM (active),inactive,inactive,inactive,inactive,inactive,inactive,0.0516 µM (active),inactive,–,inactive,–,inactive,0.0335 µM (active),–,–,–,–,inactive,–
C=COC(=O)C(C)(CC)CCC(C)C (configuration not stated),inactive,inactive,inactive,inactive,inactive,inactive,inactive,inactive,inactive,inactive,inactive,inactive,inactive,inactive,–,inactive,inactive,inactive,–,–
C=C[C@@H](C)CCC=C(C)C,inactive,inactive,inactive,inactive,inactive,inactive,inactive,inactive,inactive,inactive,inactive,inactive,inactive,inactive,–,inactive,inactive,inactive,inactive,–
Cc1ccc2ccccc2n1,inactive,inactive,inactive,inactive,inactive,inactive,–,inactive,inactive,inactive,inactive,inactive,inactive,inactive,–,–,inactive,inactive,inactive,inactive
CCCCc1nc2cccnc2n1Cc1ccc(-c2ccccc2-c2nnn[nH]2)cc1,inactive,inactive,inactive,inactive,inactive,inactive,inactive,inactive,inactive,inactive,inactive,–,inactive,inactive,inactive,–,–,–,inactive,–
